Measurements as given in PubChem BioAssay AID1159580 (chemical genetic matrix, 2015).
The campaign covered roughly 5,500 compounds. About 2,000 (36%) were called active. About 18% were inconclusive and are not listed. The list shows a part of the results. Values without a mark were called inactive. No stated cut-off is given here; in the data, active means normalized growth mostly below about 0.91 (no sharp cut-off); inconclusive means no clear call, values can overlap the other calls; inactive means mostly above about 0.92.

Assay: chemical genetic growth profiling, strain panel (AID 1159580);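 further: tested at 20 µM; growth read once vehicle control cultures reached saturation at 30 °C; 1 = growth at the plate median or of vehicle wells; lower values mean less growth of the strain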
Conditions: growth OD
[1] = S. cerevisiae deletion strains, locus YAL040C, strain CLN3, hits give low values
[2] = S. cerevisiae deletion strains, locus YCL061C, strain MRC1 (second series), hits give low values
[3] = S. cerevisiae deletion strains, locus YER002W, strain NOP16, hits give low values
[4] = S. cerevisiae deletion strains, locus YNL128W, strain TEP1, hits give low values
[5] = S. cerevisiae deletion strains, locus YNL153C, strain GIM3, hits give low values
[6] = S. cerevisiae deletion strains, locus YNL175C, strain NOP13, hits give low values
[7] = S. cerevisiae deletion strains, locus YNL197C, strain WHI3, hits give low values
[8] = S. cerevisiae deletion strains, locus YNL224C, strain SQS1, hits give low values
[9] = S. cerevisiae deletion strains, locus YOR083W, strain WHI5 (second series), hits give low values
[10] = S. cerevisiae deletion strains, locus YAL013W, strain DEP1, hits give low values
[11] = S. cerevisiae deletion strains, locus YDR150W, strain NUM1, hits give low values
[12] = S. cerevisiae deletion strains, locus YDR363W, strain ESC2, hits give low values
[13] = S. cerevisiae deletion strains, locus YGR078C, strain PAC10, hits give low values
[14] = S. cerevisiae deletion strains, locus YMR307W, strain GAS1, hits give low values
[15] = S. cerevisiae deletion strains, locus YNL322C, strain KRE1, hits give low values
[16] = S. cerevisiae deletion strains, locus YJR075W, strain HOC1, hits give low values
[17] = S. cerevisiae deletion strains, locus YMR263W, strain SAP30, hits give low values
[18] = S. cerevisiae deletion strains, locus YPL241C, strain CIN2, hits give low values
[19] = S. cerevisiae deletion strains, locus YBR229C, strain ROT2, hits give low values
[20] = S. cerevisiae deletion strains, locus YCL061C, strain MRC1, hits give low values
[21] = S. cerevisiae deletion strains, locus YDL101C, strain DUN1, hits give low values
[22] = S. cerevisiae deletion strains, locus YEL061C, strain CIN8, hits give low values
[23] = S. cerevisiae deletion strains, locus YHR030C, strain SLT2, hits give low values
[24] = S. cerevisiae deletion strains, locus YHR087W, strain rtc3, hits give low values
[25] = S. cerevisiae deletion strains, locus YJR043C, strain POL32, hits give low values
[26] = S. cerevisiae deletion strains, locus YLR039C, strain RIC1, hits give low values
[27] = S. cerevisiae deletion strains, locus YLR058C, strain SHM2 (second series), hits give low values
[28] = S. cerevisiae deletion strains, locus YLR085C, strain ARP6, hits give low values
[29] = S. cerevisiae deletion strains, locus YLR262C, strain YPT6, hits give low values
[30] = S. cerevisiae deletion strains, locus YML094W, strain GIM5, hits give low values
[31] = S. cerevisiae deletion strains, locus YMR219W, strain ESC1, hits give low values
[32] = S. cerevisiae deletion strains, locus YNL298W, strain CLA4 (second series), hits give low values
[33] = S. cerevisiae deletion strains, locus YNR030W, strain Alg12, hits give low values
[34] = S. cerevisiae deletion strains, locus YPL055C, strain LGE1, hits give low values
[35] = S. cerevisiae deletion strains, locus YPR135W, strain CTF4, hits give low values

CN1CCc2cc(NC(=O)Nc3cccnc3)ccc21 showed a normalized growth [1] of 0.994, a normalized growth [2] of 0.996 and a normalized growth [3] of 0.996. It also gave a normalized growth (S. cerevisiae deletion strains, locus YGR229C, strain SMI1, hits give low values) of 0.988, a normalized growth [4] of 0.994 and a normalized growth [5] of 1.01. For the same compound, the normalized growth [6] was 1.01, the normalized growth [7] was 0.992 and the normalized growth [8] was 1.03. It also gave a normalized growth [9] of 0.977.
Compound Cn1ccc2cc3c(cc21)CCN3C(=O)Nc1cccnc1 has a normalized growth [10] of 0.995, a normalized growth [1] of 1 and a normalized growth [2] of 1.01. The normalized growth [11] was 0.992, the normalized growth [12] was 0.999 and the normalized growth [3] was 0.999. For the same compound, the normalized growth [13] was 0.998, the normalized growth [14] was 1.01 and the normalized growth [5] was 0.976. The normalized growth [6] was 0.981, the normalized growth [7] was 1 and the normalized growth [8] was 0.989. The normalized growth [15] was 1.01 and the normalized growth [9] was 0.969.
For COc1cc2c(cc1C(F)(F)F)N(C(=O)Nc1cc(F)cc(-c3cccnc3)c1)CC2, the normalized growth [10] was 1.01, the normalized growth [1] was 1.08 and the normalized growth [2] was 1. For the same compound, the normalized growth [11] was 1.02, the normalized growth [12] was 1 and the normalized growth [3] was 1.05. For the same compound, the normalized growth [16] was 1.11 [resistant] (active), the normalized growth [17] was 1.01 and the normalized growth [4] was 1.05. The normalized growth [6] was 1.01, the normalized growth [7] was 1.01 and the normalized growth [8] was 1.02. It also gave a normalized growth [15] of 1.01, a normalized growth [9] of 0.9 and a normalized growth [18] of 1.01.
With c1ccc(C2CC2)c(OCC2=NCCN2)c1 the normalized growth [1] was 1.05, the normalized growth [2] was 1.01 and the normalized growth [11] was 1. It also gave a normalized growth [12] of 1.02, a normalized growth [3] of 0.98 and a normalized growth [13] of 1.01. The normalized growth [17] was 1.01, the normalized growth [6] was 0.994 and the normalized growth [7] was 0.984. The normalized growth [8] was 0.994, the normalized growth [15] was 0.999 and the normalized growth [9] was 1.02. The normalized growth [18] was 1.01.
Compound O=C1c2cccc3c(SCCO)ccc(c23)C(=O)N1CCc1ccccn1 has a normalized growth [10] of 0.999, a normalized growth [19] of 0.997 and a normalized growth [20] of 1. The normalized growth [21] was 1.09, the normalized growth (S. cerevisiae deletion strains, locus YDL134C, strain PPH21, hits give low values) was 1.01 and the normalized growth [11] was 1.02. It also gave a normalized growth [22] of 1, a normalized growth [13] of 1.01 and a normalized growth [23] of 0.903. The normalized growth [24] was 1, the normalized growth (S. cerevisiae deletion strains, locus YJL187C, strain SWE1, hits give low values) was 0.845 (active) and the normalized growth [25] was 0.994. It also gave a normalized growth [16] of 0.984, a normalized growth [26] of 1 and a normalized growth [27] of 0.991. It also gave a normalized growth [28] of 0.948, a normalized growth [29] of 1 and a normalized growth [30] of 1.01. It also gave a normalized growth [31] of 0.995, a normalized growth [17] of 1.01 and a normalized growth [4] of 1. It also gave a normalized growth [5] of 0.995, a normalized growth [32] of 0.993 and a normalized growth [15] of 0.996. The normalized growth [33] was 0.989, the normalized growth [34] was 1.03 and the normalized growth [18] was 0.989. It also gave a normalized growth [35] of 0.907.
In the case of O=C1CNC(=S)N1CCc1ccccn1, the normalized growth [10] is reported as 0.992, the normalized growth [19] is reported as 0.987 and the normalized growth [20] is reported as 0.99. For the same compound, the normalized growth [21] was 0.978, the normalized growth [11] was 0.994 and the normalized growth [22] was 0.999. For the same compound, the normalized growth [13] was 0.987, the normalized growth [23] was 0.951 and the normalized growth [24] was 0.992. The normalized growth [25] was 0.991, the normalized growth [16] was 1.01 and the normalized growth [26] was 0.973. For the same compound, the normalized growth [27] was 0.979, the normalized growth [28] was 1.02 and the normalized growth [29] was 0.962. For the same compound, the normalized growth [30] was 0.945, the normalized growth [31] was 0.993 and the normalized growth [17] was 1. The normalized growth [14] was 1.08, the normalized growth [5] was 1.01 and the normalized growth [32] was 0.966. For the same compound, the normalized growth [15] was 0.983, the normalized growth [33] was 0.98 and the normalized growth (S. cerevisiae deletion strains, locus YOL006C, strain TOP1, hits give low values) was 0.997. For the same compound, the normalized growth [34] was 0.998, the normalized growth [18] was 1.03 and the normalized growth [35] was 0.914. The normalized growth (S. cerevisiae strains, strain wild type, hits give low values) was 0.969.
